Data on 40 compounds can be found in PubChem BioAssay (NCI).

Structures are written as SMILES. The panel holds about 83,000 compounds, 20% with a hit somewhere; the sample as a whole holds those more often.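 A percent growth of 40 corresponds to 60% growth inhibition; 0 means no net growth; -100 means all cells died. Active threshold: below 10.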 Unmarked numbers belong to inactive results. Calls of active or inactive are those of the source.

This assay has as its system MDA-MB-435 melanoma. The assay can be described thus: NCI-60 one-dose screen, 48 h (100 = growth as untreated, 0 = no growth, -100 = all killed). To be noted: 10 µM unless noted. The procedure: Growth inhibition of the MDA-MB-435 human Melanoma tumor cell line is measured as a screen for anti-cancer activity. Cells are grown in 96 well plates and exposed to the test compound for 48 hours. Compounds are tested at a single concentration, which is 10^-5 M for most compounds. The reported endpoint is percent growth (GI% or GIPRCNT), where numbers from 0 - 100% represent growth inhibition, and numbers from -100% - 0 represent cell death. For example, a value of 40 represents 60% growth inhibition. A value of 0 means no net growth occurred over the course of the experiment. A value of -40 indicates 40% of cells at the beginning of the experiment died by the end of the experiment. A value of -100 means all cells are dead at the end of the experiment.
NCI-60 Human Tumor Cell Lines Screen was performed using the standard one-dose NCI protocol, which is described in more detail at https://dtp.cancer.gov/discovery_development/nci-60/default.htm.
Compounds with GIPRCNT values below 10 were considered active. Activity score was based on GIPRCNT using the following formula: […]
Score is 0 for GIPRCNT values of 100 or above, 50 for GIPRCNT values of 0, and 100 for GIPRCNT values of -100.
Take `COc1cc(/C=C/C(=O)c2cccs2)ccc1OCc1ccc(Cl)nc1`: the growth was 76.7%.

As to `CC(=O)c1ccc(NC(=O)CSc2nnc(-c3cc(-c4ccc(C)cc4)nc4ccccc34)o2)cc1`, the growth is 80.9%.

For the compound `C=C(C)[C@@H]1CC[C@]2(C(=O)NCCCO)CC[C@]3(C)[C@H](CC[C@@H]4[C@@]5(C)CCCNC(C)(C)[C@@H]5CC[C@]43C)[C@@H]12`, the growth is 69.9%.

Turning to `O=[N+]([O-])c1cccc(CN(Cc2cccc([N+](=O)[O-])c2O)c2ccccc2)c1O`, the growth was 91.4%.

Take `Cc1nc(C)c(C)nc1C`: the growth is 108%.

As to `COc1ccc(C(=O)c2cc(OC)c(C)c(OC)c2)cc1OC(=O)CCl`, the growth is -17.2% (active).

Regarding `O=[N+]([O-])c1ccc(N=Nc2c(O)c(N=Nc3cc([N+](=O)[O-])cc([N+](=O)[O-])c3O)cc(N=Nc3cc(S(=O)(=O)O)cc4cc(S(=O)(=O)O)cc(O)c34)c2O)cc1`, the growth was 107%.

As for `Cc1nc2sc(C(=O)Nc3cccc4ccccc34)c(N)c2cc1C(C)O` (stereo not given), the growth is -33.7% (active).

In the case of `COC(=O)/C=C1\SC(=Nc2ccc(C(F)(F)F)cc2)N(CCc2c[nH]c3ccccc23)C1=O`, the growth is -85.1% (active).

With `COc1ccc(-c2nc(C#N)c(NCC(c3ccco3)N3CCCC3)o2)cc1` (stereo not given), the growth is -23.5% (active).

As for `N#Cc1ccc(N2Cc3cc(Cl)ccc3OC3=C2C(=O)N(Cc2ccc(F)cc2)C3=O)cc1`, the growth is -48.8% (active).

With `COc1ccc(-c2[nH]c3ccc(OC)cc3c2C=C(C#N)C#N)cc1`, the growth is -62.5% (active).

For `CCCS(=O)(=O)Nc1ccc(F)c(C(=O)c2c[nH]c3ncc(-c4ccc(OCCCC5CCCCN5)nc4)cc23)c1F` (stereo not given), the growth is 25.9%.

As to `CC1=C/C(=N\N=C2/C=C(C)CC(C)(C)C2)CC(C)(C)C1`, the growth was 108%.

With `COc1ccc2c(c1)Oc1nc(N)c(C#N)c(N)c1C2Sc1ccc(SC)cc1` (stereo not given), the growth is 24.2%.

Regarding `COC(=O)c1ccc2c(c1)n(Cc1ccc3ccccc3c1)c[n+]2Cc1ccc2ccccc2c1`, the growth was 4.2% (active).

For the compound `CC(=O)Oc1ccc(O)cc1`, the growth is 106%.

For the compound `S=C(Nc1ccccc1)c1ccccn1`, the growth is 103%.

Turning to `O=C(C[n+]1cccc2cc(Cl)ccc21)c1ccc2c(c1)CCCC2`, the growth was 10.8%.

For the compound `CSc1cccc(NC(=O)Nc2nc3c(C)cccc3s2)c1`, the growth was 106%.

Regarding `N#Cc1c(-c2ccc(F)cc2)nc(N/N=C/c2c[nH]c3ccccc23)nc1N1CCOCC1`, the growth was 77.2%.

Regarding `Nc1c(C(=O)Nc2cccc3ccccc23)sc2nc3c(cc12)CCCCCC3`, the growth is -39.3% (active).

As for `O=C(NCc1ccccc1)c1ccc2c(c1)NC(=O)[C@@H]1CCCN21`, the growth is 99.6%.

Take `CCc1c(C(=O)N[C@@H](C(=O)OCc2ccccc2)C(C)O)[nH]c2ccc(Cl)cc12` (stereo not given in full): the growth was 87.9%.

For the compound `COc1ccc(C2C(c3ccccc3)C(=O)N2c2cc(OC)c(OC)c(OC)c2)cc1I` (stereo not given), the growth is 2.2% (active).

As for `C=C1C(=O)O[C@H]2[C@H]1CC/C(COC(=O)c1cc3ccccc3o1)=C\CC[C@@]1(C)O[C@@H]21`, the growth was -35.1% (active).

Turning to `COc1cc(NC(=O)Nc2cnc(Nc3ccc(N4CCOCC4)cc3)nc2Oc2ccc(C(F)(F)F)cc2)cc(OC)c1`, the growth was 107%.

As to `Cc1cc2ccccc2c[n+]1CC(=O)c1ccc(-c2ccccc2)cc1`, the growth is 66.3%.

As for `CCOC(=O)c1c(C)nc2c(c1N)/C(=C/c1cccs1)C(=O)N2Cc1ccccc1`, the growth is 88.9%.

Regarding `N#Cc1ccc(N2Cc3cc(Cl)ccc3OC3=C2C(=O)N(Cc2ccccc2)C3=O)cc1`, the growth is -42.5% (active).

On to `COC(=O)/C=C/c1cc(OC)c2c(c1)[C@@H](C(=O)OC)[C@H](c1ccc(OC)c(OC)c1)O2`, for which the growth was -42.3% (active).

As to `Cc1nccc2c3ccc(OCc4cn(-c5ccc(Br)cc5)nn4)cc3n(CC(C)C)c12`, the growth is 61.3%.

In the case of `CN1CCN(S(=O)(=O)O[C@@H]2C(=O)N(c3cc4c5ccccc5ccc4c4ccccc34)[C@H]2c2ccc(F)cn2)CC1`, the growth was 98.1%.

As to `Cc1c(Cl)cccc1NC(=O)c1sc2nc3c(cc2c1N)CN(Cc1ccccc1)CC3`, the growth is -4.11% (active).

On to `N#CC1(C#N)C2=C(CCCC2)NC(c2c(F)cccc2Cl)C1(C#N)C#N` (stereo not given), for which the growth was 18%.

With `CN(C)c1ccc(-c2ccc3[nH]c(=O)nc(-c4ccc(F)cc4)c3c2)cn1`, the growth was 2.63% (active).

For the compound `CNC(=O)c1cc(Oc2ccc3c(c2)sc2nc(-c4ccc(NC(C)=O)cc4)cn23)ccn1`, the growth is 3.75% (active).

Take `OCCNc1nc(NCCO)nc(Nc2ccc(C3=NN(c4ccc(Cl)cc4)C(c4ccc(Cl)cc4)C3)cc2)n1` (stereo not given): the growth is 58.1%.

As to `COc1ccc(C(=O)c2cc(OC)c(OC)c(OC)c2)cc1OC(=O)C(Cl)(Cl)Cl`, the growth is -13.5% (active).

On to `O=c1c2ccccc2oc2ccc(OCCCCCN3CCCCCC3)cc12`, for which the growth is 73.8%.
